Experiment [1] is described as follows: small molecules captured by biotinylated probe aFSTL3 – biochemical, small-molecule microarray, fluorescence 635/667, stem cell growth factor project, primary screen (AID 1064).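 Also: measures binding of the biotinylated anti-FSTL3 antibody to printed compounds.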 The conditions noted are these: higher = more signal.
Experiment [2] is described as follows: binders from COS7 lysate, DM2A8 probe, primary screen, torsin A project, cell lysate, small-molecule microarray, fluorescence 635/667 (AID 1065). The conditions noted are these: higher = more signal, COS7 lysate expressing mutant human TOR1A.
A short description of experiment [3]: small molecules captured by biotinylated probe aFGF2 – biochemical, small-molecule microarray, fluorescence 635/667, stem cell growth factor project, primary screen (AID 1067).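 Also: measures binding of biotinylated aFGF2 protein to printed compounds on slides; z-score merges feature fluorescence and signal-to-noise across triplicate slides.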 The conditions noted are these: higher = more signal.
Experiment [4] is described as follows: small molecules captured by biotinylated probe aFGF10 – biochemical, small-molecule microarray, fluorescence 635/667, stem cell growth factor project, primary screen (AID 1071).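 Also: score merges 667 nm spot intensity and signal to noise from triplicate slides.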 The conditions noted are these: higher = more signal.
The target of experiment [5] is Neurogenic locus notch homolog protein 2 (Homo sapiens) (UniProt Q04721). Description: small molecules binding Notch2 protein – biochemical, small-molecule microarray, 635 nm fluorescence, stem cell growth factors, primary screen (AID 1073). The conditions noted are these: higher = more signal.
The target of experiment [6] is Pro-neuregulin-1, membrane-bound isoform (Homo sapiens) (UniProt Q02297). Description: small molecules binding neuregulin-1 protein – biochemical, small-molecule microarray, fluorescence 635/667, psychiatric disease protein project, primary screen (AID 1075).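 Also: score combines 667 nm spot fluorescence with signal to noise.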 The conditions noted are these: NRG1 binding, 635 nm fluorescence, higher = more signal.
The test system of experiment [7] is Neuregulin-1 EGF-like domain. Description: small molecules binding NRG1 EGF domain – biochemical, small-molecule microarray, 635 nm fluorescence, primary screen (AID 1081).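 Also: binding of the protein to compounds printed on small-molecule microarray slides.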 The conditions noted are these: higher = more signal.
A short description of experiment [8]: FRG1 expression reporter modulators in myotubes – cell-based, C2C12 myotubes, firefly/Renilla luciferase, luminescence, FRG1 inhibition for FSHD, primary screen (AID 1084). The conditions noted are these: FRG1 promoter luciferase, higher = more signal, called active from +8 up or from −8 down.
Experiment [9] is described as follows: small molecules captured by biotinylated probe aFST – biochemical, small-molecule microarray, fluorescence 635/667, stem cell growth factor project, primary screen (AID 1086).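 Also: score merges 667 nm fluorescence with signal-to-noise of each printed compound spot.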 The conditions noted are these: higher = more signal.
Experiment [10] in a line: binders of probe aHhip on microarray, primary screen, stem cell growth factor project, biochemical, small-molecule microarray, fluorescence 635/667 (AID 1087).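 Also: score merges spot fluorescence at 667nm with spot signal to noise ratio.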 The conditions noted are these: higher = more signal.

Activity calls are given as the source filed them.

Sequence of Neurogenic locus notch homolog protein 2 (Homo sapiens) (Q04721 whole entry, looked up, canonical isoform): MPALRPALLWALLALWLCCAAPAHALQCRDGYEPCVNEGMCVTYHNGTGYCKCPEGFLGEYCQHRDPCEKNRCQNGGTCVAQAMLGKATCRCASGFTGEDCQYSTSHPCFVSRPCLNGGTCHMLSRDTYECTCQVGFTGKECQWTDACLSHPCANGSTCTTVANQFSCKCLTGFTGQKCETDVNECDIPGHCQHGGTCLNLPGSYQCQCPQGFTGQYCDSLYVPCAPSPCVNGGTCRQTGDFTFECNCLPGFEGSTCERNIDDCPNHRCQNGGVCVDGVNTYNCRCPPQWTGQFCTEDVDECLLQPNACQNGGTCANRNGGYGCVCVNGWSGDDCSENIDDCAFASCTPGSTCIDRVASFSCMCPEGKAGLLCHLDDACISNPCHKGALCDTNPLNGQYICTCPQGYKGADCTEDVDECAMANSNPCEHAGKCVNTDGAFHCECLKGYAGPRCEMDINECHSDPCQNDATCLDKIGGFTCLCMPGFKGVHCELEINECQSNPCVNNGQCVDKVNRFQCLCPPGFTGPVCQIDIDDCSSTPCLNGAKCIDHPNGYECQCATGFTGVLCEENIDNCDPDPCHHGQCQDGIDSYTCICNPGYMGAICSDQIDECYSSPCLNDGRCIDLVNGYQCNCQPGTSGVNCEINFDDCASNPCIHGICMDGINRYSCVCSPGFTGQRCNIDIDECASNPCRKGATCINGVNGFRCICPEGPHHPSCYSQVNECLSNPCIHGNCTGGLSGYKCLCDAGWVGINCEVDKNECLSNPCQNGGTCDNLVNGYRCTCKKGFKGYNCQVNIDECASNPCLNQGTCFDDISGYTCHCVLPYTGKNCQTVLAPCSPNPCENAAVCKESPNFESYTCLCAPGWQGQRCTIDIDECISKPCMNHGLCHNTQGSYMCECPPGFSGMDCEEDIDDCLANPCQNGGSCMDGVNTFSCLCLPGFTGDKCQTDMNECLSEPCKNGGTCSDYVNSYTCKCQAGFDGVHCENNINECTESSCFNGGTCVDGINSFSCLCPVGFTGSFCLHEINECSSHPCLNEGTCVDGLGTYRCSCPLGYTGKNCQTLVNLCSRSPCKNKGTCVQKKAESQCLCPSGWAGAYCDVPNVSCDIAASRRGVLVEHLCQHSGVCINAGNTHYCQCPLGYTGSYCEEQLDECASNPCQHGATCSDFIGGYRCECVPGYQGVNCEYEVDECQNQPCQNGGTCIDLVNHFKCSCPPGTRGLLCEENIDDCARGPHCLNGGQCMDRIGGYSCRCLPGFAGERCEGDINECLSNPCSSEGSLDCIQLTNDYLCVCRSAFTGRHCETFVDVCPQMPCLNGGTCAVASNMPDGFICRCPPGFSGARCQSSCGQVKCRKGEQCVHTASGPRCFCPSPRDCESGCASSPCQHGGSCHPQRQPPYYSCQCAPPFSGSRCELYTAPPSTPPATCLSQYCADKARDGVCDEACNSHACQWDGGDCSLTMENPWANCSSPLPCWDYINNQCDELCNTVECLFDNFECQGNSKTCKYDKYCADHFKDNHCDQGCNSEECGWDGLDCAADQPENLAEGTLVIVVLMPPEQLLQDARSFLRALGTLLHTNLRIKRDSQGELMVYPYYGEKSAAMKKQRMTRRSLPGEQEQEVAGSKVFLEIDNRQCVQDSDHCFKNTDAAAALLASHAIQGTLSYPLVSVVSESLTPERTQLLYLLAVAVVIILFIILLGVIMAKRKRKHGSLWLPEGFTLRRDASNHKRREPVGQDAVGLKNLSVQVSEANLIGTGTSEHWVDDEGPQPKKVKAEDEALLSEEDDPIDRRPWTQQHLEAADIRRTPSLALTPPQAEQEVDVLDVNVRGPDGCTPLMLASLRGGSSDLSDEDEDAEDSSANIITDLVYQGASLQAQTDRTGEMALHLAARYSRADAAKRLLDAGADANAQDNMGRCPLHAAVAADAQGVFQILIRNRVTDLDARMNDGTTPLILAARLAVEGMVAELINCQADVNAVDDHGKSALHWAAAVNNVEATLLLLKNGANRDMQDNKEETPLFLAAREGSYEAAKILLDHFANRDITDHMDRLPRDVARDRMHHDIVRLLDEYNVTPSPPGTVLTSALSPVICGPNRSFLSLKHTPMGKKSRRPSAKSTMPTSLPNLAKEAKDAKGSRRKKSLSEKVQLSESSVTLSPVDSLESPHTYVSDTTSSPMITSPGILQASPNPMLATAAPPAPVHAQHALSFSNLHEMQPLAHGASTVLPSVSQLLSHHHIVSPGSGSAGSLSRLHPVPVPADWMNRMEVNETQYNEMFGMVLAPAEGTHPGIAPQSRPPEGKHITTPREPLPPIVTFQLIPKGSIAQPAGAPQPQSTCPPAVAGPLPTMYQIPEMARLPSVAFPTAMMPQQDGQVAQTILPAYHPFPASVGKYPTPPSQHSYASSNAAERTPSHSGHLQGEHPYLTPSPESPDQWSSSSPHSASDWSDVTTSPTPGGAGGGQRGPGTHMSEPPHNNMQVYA
Sequence of Pro-neuregulin-1, membrane-bound isoform (Homo sapiens) (Q02297 whole entry, looked up, the tested form may be a part, canonical isoform): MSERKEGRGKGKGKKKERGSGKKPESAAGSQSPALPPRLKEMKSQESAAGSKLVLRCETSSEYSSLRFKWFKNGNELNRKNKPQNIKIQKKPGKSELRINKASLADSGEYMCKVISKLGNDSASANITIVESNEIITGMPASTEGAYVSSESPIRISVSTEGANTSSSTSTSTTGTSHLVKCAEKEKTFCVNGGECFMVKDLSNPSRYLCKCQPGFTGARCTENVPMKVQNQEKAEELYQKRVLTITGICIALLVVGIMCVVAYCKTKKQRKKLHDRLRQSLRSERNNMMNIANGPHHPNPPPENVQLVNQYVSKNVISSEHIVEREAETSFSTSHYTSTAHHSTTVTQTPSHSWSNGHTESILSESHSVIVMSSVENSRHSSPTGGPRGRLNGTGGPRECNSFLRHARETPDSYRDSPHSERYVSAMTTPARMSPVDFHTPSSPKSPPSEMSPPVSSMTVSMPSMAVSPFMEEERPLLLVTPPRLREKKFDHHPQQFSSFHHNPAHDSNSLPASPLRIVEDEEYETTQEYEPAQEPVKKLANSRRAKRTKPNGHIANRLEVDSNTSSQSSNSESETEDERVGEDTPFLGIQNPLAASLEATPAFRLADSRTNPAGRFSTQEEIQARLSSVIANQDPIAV

`COC(=O)[C@H](C)NC(=O)CCC1CC(OC(=O)NCc2ccc3c(c2)OCO3)CC2(CCCC(COC(=O)NCc3ccccc3)O2)O1` (stereo not given in full): the composite z-score was -0.344 in experiment [1]; 0.0374 in [2]; 0.0025 in [3]; 0.721 in experiment [4]; 0.748 in experiment [5]; 0.52 in experiment [6]. The figures for the composite z-score in experiment [7], in experiment [9] and in experiment [10] were 0.877, 0.0613 and -0.212, respectively. In experiment [8], the z-score was -0.156 (inactive).
Regarding `CC(=O)OC[C@H]1O[C@H](C#CCCc2ccccc2)C=C[C@@H]1OC(C)=O`, the composite z-score in experiment [1] was -0.692; in experiment [2] it was 0.271; in experiment [3], -0.0732; in [4], 0.335; in experiment [5] it was 0.445; in experiment [6], 1.22. Besides, the composite z-score in [7] stood at 0.543; in experiment [9] it was 0.302; in [10] it was 0.0053. In addition, the z-score in [8] was 0.0903 (inactive).
For `O=C1CCCC=C1C(O)C1CCCCC1` (stereo not given), the composite z-score in experiment [1] is -0.53; in experiment [2], 0.835; in experiment [3], -0.141; in experiment [4] it was 0.191; in experiment [5] it was -0.0306; in experiment [6], -0.594. Also, the composite z-score in experiment [7] is -0.593; in experiment [9], -0.0962; in [10], 0.0373. The z-score in [8] is 0.0424 (inactive).
On to `CCc1cc2c(nc1CC)CCN(CCC(C)=NOC[C@@H](C)[C@H](OCc1ccccc1)C(C)C)C2`, for which the composite z-score in [1] is -0.251; in experiment [2], -0.176; in experiment [3] it was -0.226; in experiment [4] it was -1.25; in experiment [5], -1.17; in experiment [6] it was -0.769. Moreover, the results for the composite z-score in [7], in experiment [9] and in experiment [10] were -0.47, -1.36 and -0.132, respectively. For the same molecule, in experiment [8], the z-score was -0.856 (inactive).
Turning to `CCN1C(=O)[C@H]2[C@H]3[C@H](O)[C@H](O)CC(=NO[C@H](C)c4cn([C@@H]5COC[C@H]5O)nn4)[C@@H]3CC[C@H]2C1=O`, the composite z-score in [1] is -0.258; in experiment [2], 0.307; in [3], -0.0853; in experiment [4], 0.307; in experiment [5] it was 0.0679; in [6], -0.455. Also, the results for the composite z-score in experiment [7], in experiment [9] and in experiment [10] were -0.14, 0.0423 and -0.238, respectively. In addition, in experiment [8], the z-score is 0.225 (inactive).
On to `CC#CCOCCC=C1c2ccccc2[C@@H](OC)[C@@H]1C`, for which the composite z-score is -0.35 in [1]; 0.575 in [2]; -0.143 in experiment [3]; 0.452 in [4]; 0.105 in [5]; -0.361 in [6]. Further, the composite z-score in experiment [7] worked out at 0.244; in experiment [9] it was 0.359; in [10], 0.154. The z-score in experiment [8] was 0.181 (inactive).
As to `CCCNC(=O)OC[C@H]1O[C@H](CCON=C2C[C@@H](O)[C@@H](O)[C@@H]3[C@@H]4C(=O)N(CC)C(=O)[C@@H]4CC[C@@H]23)C=C[C@@H]1Oc1ccc(OC)cc1`, the composite z-score in experiment [1] was -0.465; in experiment [2], 0.142; in experiment [3], -0.0165; in experiment [4], 0.64; in experiment [5], 0.705; in experiment [6] it was 0.628. The results for the composite z-score in experiment [7], in experiment [9] and in experiment [10] were 0.898, 0.46 and -0.0645, respectively. For the same molecule, the z-score in [8] is 0.36 (inactive).
With `CO[C@@H]1COC(=O)[C@@H]2CCCN2C(=O)[C@@H](C)COC(=O)CCC[C@H]1C`, the composite z-score in [1] was -0.468; in [2], 0.352; in [3] it was -0.0836; in experiment [4], 0.367; in experiment [5], 0.997; in [6], -0.0887. Also, the composite z-score is 1.19 in [7], -0.288 in experiment [9] and -0.0645 in [10]. The z-score in experiment [8] was -0.343 (inactive).
`CON=C(C)CCN1CCc2nc(-c3ccccc3)c(-c3ccccc3)cc2C1`: the composite z-score in experiment [1] was -0.262; in experiment [2], -0.052; in experiment [3] it was -0.128; in experiment [4] it was -0.149; in [5] it was 0.195; in [6], 0.387. The composite z-score in experiment [7] is -0.961; in [9] it was 0.0046; in experiment [10], -0.201. The z-score in experiment [8] is 0.953 (inactive).
With `C=CC[C@@H]1C=CC(ON=C(C)C)[C@@H](CO)O1` (stereo not given in full), the composite z-score is 0.0856 in experiment [1]; -0.809 in [2]; -0.196 in [3]; -0.246 in [4]; -0.561 in experiment [5]; -0.34 in experiment [6]. Besides, the composite z-score was -0.0889 in [7], -0.238 in [9] and 0.107 in experiment [10]. Also, in [8], the z-score was 1.35 (inactive).
Turning to `CC(CCN1CCCc2nc(C)c(C)cc21)=NO[C@H](C)c1cn([C@H](CO)Cc2ccccc2)nn1`, the composite z-score in experiment [1] is -0.303; in [2], 0.455; in experiment [3] it was -0.0568; in [4], 0.545; in [5], 0.531; in experiment [6], 0.0463. Further, the composite z-score in experiment [7] was 1.03; in experiment [9], 0.64; in experiment [10] it was -0.236. Also, in experiment [8], the z-score was 1.53 (inactive).
`COc1ccc(O[C@H]2C=C[C@@H](C#Cc3ccccc3)O[C@@H]2CO)cc1`: the composite z-score was -0.213 in experiment [1]; 0.0018 in experiment [2]; -0.0206 in experiment [3]; 0.457 in [4]; 0.339 in experiment [5]; 0.658 in experiment [6]. Further, the composite z-score in experiment [7] is 0.644; in experiment [9], 0.137; in experiment [10] it was -0.236. The z-score in experiment [8] is -1.37 (inactive).
For `CC(C)CON=C1[C@H]2CCn3c(=O)n(C)c(=O)n3[C@H]2[C@H](O)[C@@H]2O[C@H]12`, the composite z-score in [1] is -0.553; in experiment [2], -0.0908; in experiment [3] it was -0.136; in experiment [4], 0.469; in experiment [5] it was 0.493; in experiment [6], 0.288. In addition, the composite z-score in [7] was 0.157; in [9], -0.0694; in experiment [10] it was 0.0505. Also, the z-score in [8] is -0.0014 (inactive).

Values taken from PubChem BioAssay.
